Data on 13 compounds can be found in PubChem BioAssay.

Molecules are shown by their SMILES. Active and inactive are the calls of the source. Unless noted, the rule behind the calls is not given here.

The nature of assay [1]: resazurin metabolic signal in HepG2 cells – cell-based, resazurin fluorescence, 24 h, PK04 Diversity Set, profiling panel (AID 1172). Note: test concentration not given here. The following applies: HepG2 viability, higher = more signal.
Assay [2] in a line: budding yeast growth changes without added modifier – OD600, strain BY4716, 24 h, basal condition, primary screen (AID 1173). The following applies: S. cerevisiae BY4716 growth, OD600, 24 h; higher = more signal, called active from +8 up or from −8 down.
Assay [3] is described as follows: viability profiling in MM1S myeloma cells – cell-based, resazurin fluorescence, basal, 24 h, PK04 Diversity Set, profiling panel (AID 1174).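 Note: MM1S multiple myeloma cell line; test concentration not given here.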 The following applies: higher = more signal, called active from +8 up or from −8 down.
Assay [4] deals with Dihydroorotate dehydrogenase (quinone), mitochondrial (Plasmodium falciparum (isolate 3D7)) (UniProt Q08210). Put plainly: inhibition of P. falciparum DHODH – biochemical, C-terminal His tag, absorbance 600 nm, primary screen (AID 1175).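 Note: recombinant parasite enzyme with a five histidine tag at its C terminus; test concentration not given here.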 To be noted: PfDHODH enzyme, DCIP absorbance 600 nm; higher = more signal, called active from +8 up or from −8 down.
Chain of Dihydroorotate dehydrogenase (quinone), mitochondrial (Plasmodium falciparum (isolate 3D7)) (Q08210 whole entry, looked up): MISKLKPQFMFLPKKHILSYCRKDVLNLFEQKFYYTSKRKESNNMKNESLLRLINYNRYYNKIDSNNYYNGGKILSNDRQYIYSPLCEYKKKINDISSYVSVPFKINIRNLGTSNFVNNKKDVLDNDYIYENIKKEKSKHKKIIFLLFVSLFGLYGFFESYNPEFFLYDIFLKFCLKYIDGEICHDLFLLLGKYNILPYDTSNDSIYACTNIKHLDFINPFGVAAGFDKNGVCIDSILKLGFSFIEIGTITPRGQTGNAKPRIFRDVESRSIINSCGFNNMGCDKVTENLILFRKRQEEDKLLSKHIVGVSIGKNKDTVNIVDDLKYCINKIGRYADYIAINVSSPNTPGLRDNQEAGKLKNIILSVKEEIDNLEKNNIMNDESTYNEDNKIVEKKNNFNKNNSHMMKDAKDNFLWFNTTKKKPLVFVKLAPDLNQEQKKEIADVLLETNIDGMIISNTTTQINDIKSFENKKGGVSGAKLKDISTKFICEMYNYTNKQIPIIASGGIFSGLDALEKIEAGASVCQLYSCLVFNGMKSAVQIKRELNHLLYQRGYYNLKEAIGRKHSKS
Assay [5] in a line: inhibition of PAO1 biofilm formation – strain PAO1, LB-PBS medium, absorbance 600 nm, primary screen (AID 1176). Note: test concentration not given here. To be noted: P. aeruginosa PAO1 growth/biofilm, A600, 12 h; higher = more signal.
A short description of assay [6]: growth modulation of vineyard yeast isolate – strain RM11-1a, OD600, basal, 24 h, primary screen (AID 1177).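 Note: cultures grown under basal conditions with no added stressor; test concentration not given here.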 To be noted: S. cerevisiae RM11-1a growth, OD600, 24 h; higher = more signal, called active from +8 up or from −8 down.
Assay [7] is described as follows: growth of efflux-deficient E. coli DRC39 – strain DRC39, OD650, 24 h, E. coli filamentation inducers, primary screen (AID 1178).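 Note: growth measured as culture turbidity by optical density at 650 nm; test concentration not given here.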 The following applies: E. coli DRC39 acrAB, higher = more signal, called active from +8 up or from −8 down.
Assay [8] can be described thus: growth of efflux-deficient E. coli DRC39 – strain DRC39, OD650, 48 h, E. coli filamentation inducers, primary screen (AID 1179).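 Note: screen aims at cell division blockers that make cells filament.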 To be noted: E. coli DRC39 delta-acrAB growth, higher = more signal, called active from +8 up or from −8 down.
Assay [9] in a line: viability profiling in RPMI8226 myeloma cells – cell-based, resazurin fluorescence, basal, 24 h, PK04 Diversity Set, profiling panel (AID 1180).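 Note: RPMI8826 multiple myeloma cell line at 5000 cells per well; test concentration not given here.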 The following applies: higher = more signal.
Assay [10] deals with E3 ubiquitin-protein ligase XIAP (Homo sapiens) (UniProt P98170). Put plainly: small molecules binding XIAP protein – biophysical, small-molecule microarray, fluorescence 635 nm, primary screen (AID 1181).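 Note: score merges 667 nm emission and signal to noise over triplicate slides.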 The following applies: higher = more signal.
Chain of E3 ubiquitin-protein ligase XIAP (Homo sapiens) (P98170 whole entry, looked up): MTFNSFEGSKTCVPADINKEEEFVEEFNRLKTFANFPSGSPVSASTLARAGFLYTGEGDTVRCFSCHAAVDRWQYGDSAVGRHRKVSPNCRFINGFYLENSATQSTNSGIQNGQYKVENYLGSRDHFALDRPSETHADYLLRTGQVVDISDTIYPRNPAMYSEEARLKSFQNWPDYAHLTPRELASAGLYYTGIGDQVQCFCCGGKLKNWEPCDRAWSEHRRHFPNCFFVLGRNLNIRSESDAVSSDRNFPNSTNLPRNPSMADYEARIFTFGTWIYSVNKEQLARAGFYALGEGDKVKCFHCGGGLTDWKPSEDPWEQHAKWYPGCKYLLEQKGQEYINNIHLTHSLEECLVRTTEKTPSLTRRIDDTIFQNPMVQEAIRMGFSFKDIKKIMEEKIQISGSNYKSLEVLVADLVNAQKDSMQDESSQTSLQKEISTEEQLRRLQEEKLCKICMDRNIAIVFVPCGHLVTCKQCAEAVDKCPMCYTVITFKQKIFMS

`COC(=O)CC=C[C@H](C)[C@H](CO)NS(=O)(=O)c1ccc(C)cc1`: the z-score in [1] is -0.502; in assay [2] it was -0.342 (inactive); in [3], -0.701 (inactive); in assay [5] it was 1.09 (inactive); in assay [6], -0.513 (inactive); in [7] it was -0.586 (inactive). For the same compound, the z-score in assay [8] was -0.6 (inactive); in assay [9], 0.139. Moreover, the composite z-score was 0.0702 (inactive) in assay [4] and -0.123 in assay [10].

For `CO[C@@H]1COC(=O)CC=C[C@@H](C)COC(=O)[C@H](COCc2ccccc2)NC(=O)CC=C[C@H]1C`, the z-score in assay [1] is -0.466; in assay [2], -0.591 (inactive); in [3], 0.579 (inactive); in [5], -0.969 (inactive); in [6] it was 0.158 (inactive); in [7], 0.489 (inactive). Moreover, the z-score in assay [8] was -0.0248 (inactive); in assay [9], 0.783. Moreover, the composite z-score in assay [4] was 0.777 (inactive); in [10], 0.122.

Regarding `CCN1C(=O)[C@H]2[C@H]3[C@H](O)[C@H](O)CC(=NOC[C@@H](C)[C@H](OCc4ccccc4)C(C)C)[C@@H]3CC[C@H]2C1=O`, the z-score in assay [1] is -0.725; in assay [2] it was -4.63 (inactive); in assay [3], -0.959 (inactive); in [5], 0.0525 (inactive); in [6], -0.134 (inactive); in assay [7], 1.03 (inactive). For the same compound, the z-score in assay [8] was 0.992 (inactive); in assay [9], -0.989. The composite z-score in assay [4] is -0.613 (inactive); in assay [10], -0.0599.

`COC(=O)CC=C[C@@H](C)[C@H](OC)c1ccccc1Br`: the z-score in assay [1] is -0.327; in assay [2] it was -1.15 (inactive); in [3], -0.397 (inactive); in [5], -0.655 (inactive); in assay [6] it was 0.791 (inactive); in assay [7], 0.25 (inactive). Moreover, the figures for the z-score in assay [8] and in assay [9] were -0.129 (inactive) and 0.0866, respectively. Moreover, the composite z-score in assay [4] was -2.6 (inactive); in assay [10], -0.241.

For the compound `COc1ccc(CCNC(=O)[C@@H]2c3ccccc3C(=O)N(c3ccc(C)cn3)[C@H]2c2ccc(CO)cc2)cc1`, the z-score in assay [1] is 0.594; in [2], -0.742 (inactive); in [3], -0.806 (inactive); in assay [5], 0.525 (inactive); in [6] it was -0.195 (inactive); in assay [7] it was 0.0636 (inactive). Also, the z-score in assay [8] is -0.113 (inactive); in assay [9], 1. Further, the composite z-score is -0.204 (inactive) in assay [4] and -0.267 in assay [10].

Consider `CCCNC(=O)OC[C@H]1O[C@H](CCON=C2[C@H]3CCn4c(=O)n(-c5ccccc5)c(=O)n4[C@H]3[C@H](O)[C@@H]3O[C@H]23)C=C[C@@H]1Oc1ccc(OC)cc1`, for which the z-score is -0.633 in assay [1]; -0.521 (inactive) in assay [2]; -1.52 (inactive) in assay [3]; 0.0767 (inactive) in [5]; 0.12 (inactive) in assay [6]; 0.621 (inactive) in assay [7]. Further, the z-score is 1.13 (inactive) in assay [8] and -2.05 in assay [9]. In addition, the composite z-score is 0.017 (inactive) in [4] and -0.2 in assay [10].

For `CCOC(=O)CCN1C(=O)[C@H]2[C@H]3[C@H](O)[C@H](O)CC(=NOCc4ccccc4)[C@@H]3CC[C@H]2C1=O`, the z-score was -0.0233 in assay [1]; -0.949 (inactive) in assay [2]; -0.406 (inactive) in assay [3]; 0.683 (inactive) in assay [5]; -0.172 (inactive) in assay [6]; -0.852 (inactive) in assay [7]. The figures for the z-score in [8] and in assay [9] were -0.599 (inactive) and -0.103, respectively. For the same compound, the composite z-score is 0.404 (inactive) in assay [4] and 0.0455 in assay [10].

Turning to `CC(C)=CCCC(C)=CCON=C1[C@H]2CCn3c(=O)n(Cc4cc5c(cc4Cl)OCO5)c(=O)n3[C@H]2[C@H](O)[C@@H]2O[C@H]12`, the z-score was -0.594 in [1]; -0.696 (inactive) in [2]; -0.738 (inactive) in assay [3]; -0.471 (inactive) in assay [5]; -0.537 (inactive) in [6]; -0.464 (inactive) in assay [7]. In addition, the z-score in assay [8] is -0.72 (inactive); in assay [9], -0.357. For the same compound, the composite z-score in [4] is 0.207 (inactive); in assay [10], -0.224.

Take `O=C(NN=C1C[C@@H](O)[C@@H](O)[C@@H]2[C@@H]3C(=O)N(c4cccc(Oc5ccccc5)c4)C(=O)[C@@H]3CC[C@H]12)OCc1ccccc1`: the z-score in assay [1] was 0.615; in assay [2], -0.841 (inactive); in assay [3], -0.0525 (inactive); in assay [5] it was -0.708 (inactive); in assay [6], -0.474 (inactive); in assay [7] it was 0.578 (inactive). In addition, the results for the z-score in assay [8] and in assay [9] were 0.514 (inactive) and 0.49, respectively. For the same compound, the composite z-score was 0.294 (inactive) in assay [4] and -0.141 in [10].

For the compound `CO[C@@H]1COC(=O)[C@@H]2CCCN2C(=O)[C@@H](C)COC(=O)[C@H](COCc2ccccc2)NC(=O)CC=C[C@H]1C`, the z-score in assay [1] was -0.327; in assay [2], 0.185 (inactive); in [3], -0.722 (inactive); in [5] it was -0.455 (inactive); in assay [6], 0.549 (inactive); in assay [7] it was -0.489 (inactive). The z-score in [8] was -1.98 (inactive); in assay [9], -0.228. The composite z-score in assay [4] is -0.241 (inactive); in assay [10], -0.153.

For the compound `COC(=O)C1=CCC(c2cccc(Cl)c2)O1` (stereo not given), the z-score in [1] is -0.0749; in [2], -3.58 (inactive); in [3], -0.232 (inactive); in [5], 0.216 (inactive); in assay [6], -0.695 (inactive); in [7], -0.0684 (inactive). Also, the figures for the z-score in assay [8] and in assay [9] were -0.0113 (inactive) and -0.646, respectively. In addition, the composite z-score in assay [4] is -0.861 (inactive); in assay [10], -0.0962.

`COc1ccc(O[C@H]2C=C[C@@H](c3ccccc3)O[C@@H]2CON=C[C@@H](C)[C@H](OCc2ccccc2)C(C)C)cc1`: the z-score in assay [1] is -0.821; in assay [2] it was 0.742 (inactive); in [3], -1.69 (inactive); in assay [5], -0.348 (inactive); in assay [6], 0.443 (inactive); in assay [7], 0.335 (inactive). The z-score is 1.01 (inactive) in [8] and -0.854 in assay [9]. Besides, the figures for the composite z-score in assay [4] and in [10] were -0.896 (inactive) and 0.144, respectively.

Take `COC(=O)[C@@H]1CC[C@H](C)[C@@H](c2ccc(C)cc2)N1C(=O)c1ccc(C=NOC[C@@H](O)COCc2ccco2)cc1`: the z-score is -0.609 in assay [1]; -0.346 (inactive) in assay [2]; -1.06 (inactive) in assay [3]; 0.147 (inactive) in assay [5]; 0.0787 (inactive) in [6]; 0.462 (inactive) in [7]. Further, the z-score in assay [8] was 0.663 (inactive); in assay [9], -1.49. The composite z-score in assay [4] is 0.13 (inactive); in assay [10] it was -0.0891.
